# Experimental data published in PubChem BioAssay (EPA / NIEHS).
# Records with an inconclusive call do not appear. Active and inactive are the calls of the source. Rule for the calls, unless noted: active = hit-call score of the fitted dose curve at least 0.9, where 1 is the maximum; inactive = score below 0.9.
# Tests used:
# [1] = ACEA_ER_80hr: ACEA Biosciences xCELLigence Real-Time Cell Analysis on Estrogen Receptor Agonism for Proliferation (AID 2282667; active = hit-call score of the fitted dose curve at least 0.9, where 1 is the maximum); details: T47D proliferation, impedance (xCELLigence), 80 h
# Outline: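 Cell-growth kinetics were measured by impedance in T47D cells treated continuously with compound (top 100 uM final, 1:4 steps, 8 points). Activity at 80 h was scored as signal gain over the DMSO baseline.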
# [2] = ATG_CRE_CIS: Attagene CIS-FACTORIAL HepG2 Assay for human cAMP Responsive Element (CRE) binding protein 3 (AID 2282926); details: HepG2 CRE cis-reporter, Attagene multiplexed mRNA; actives raise or lower the signal
# Outline: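 Cells carrying cis-regulated reporter constructs respond through their own endogenous factors. After 24 h treatment, RNA is reverse-transcribed, amplified, labelled and sized by capillary electrophoresis; up- and down-regulation are both scored against vehicle.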
# [3] = target: CCAAT/enhancer-binding protein beta (Homo sapiens) (UniProt P17676); experiment: ATG_C_EBP_CIS: Attagene CIS-FACTORIAL HepG2 Assay for human CCAAT/Enhancer Binding Protein (C/EBP) beta (AID 2282927); details: HepG2 Attagene cis-factorial transcription factor reporter; actives raise or lower the signal
# Sequence of CCAAT/enhancer-binding protein beta (Homo sapiens) (P17676 whole entry, looked up): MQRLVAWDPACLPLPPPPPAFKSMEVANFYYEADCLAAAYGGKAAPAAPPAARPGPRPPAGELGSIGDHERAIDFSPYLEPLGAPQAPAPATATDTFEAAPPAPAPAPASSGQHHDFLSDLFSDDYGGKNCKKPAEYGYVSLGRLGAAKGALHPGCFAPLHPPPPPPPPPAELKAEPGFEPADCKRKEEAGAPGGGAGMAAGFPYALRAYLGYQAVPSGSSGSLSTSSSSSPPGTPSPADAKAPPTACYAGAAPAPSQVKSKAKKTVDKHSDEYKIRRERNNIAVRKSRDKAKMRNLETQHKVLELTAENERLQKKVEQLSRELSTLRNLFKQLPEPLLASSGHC
# Outline: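 Changes in reporter mRNA, rather than exogenous chimeric receptor activity, reflect native C/EBP signalling in transfected HepG2 cells dosed for 24 h; transcripts are detected by RT-PCR and capillary electrophoresis.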
# [4] = ATG_DR4_LXR_CIS: Attagene CIS-FACTORIAL HepG2 Assay for human Liver X Receptor (LXR), DR4 submotif (AID 2282929); details: HepG2 Attagene DR4 cis-reporter, mRNA transcription; actives raise or lower the signal
# Outline: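 Total RNA from 24 h-treated, MRTU-transfected HepG2 cells underwent reverse transcription, PCR, fluorescent primer extension and restriction digestion before capillary electrophoresis. Both increases and decreases in reporter signal were fitted against DMSO.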
# [5] = target: Aryl hydrocarbon receptor (Homo sapiens) (UniProt P35869); experiment: ATG_Ahr_CIS: Attagene CIS-FACTORIAL HepG2 Assay for human Aryl Hydrocarbon Receptor (Ahr) (AID 2282930); details: HepG2 AhR cis-factorial reporter transcription; actives raise or lower the signal
# Sequence of Aryl hydrocarbon receptor (Homo sapiens) (P35869 whole entry, looked up): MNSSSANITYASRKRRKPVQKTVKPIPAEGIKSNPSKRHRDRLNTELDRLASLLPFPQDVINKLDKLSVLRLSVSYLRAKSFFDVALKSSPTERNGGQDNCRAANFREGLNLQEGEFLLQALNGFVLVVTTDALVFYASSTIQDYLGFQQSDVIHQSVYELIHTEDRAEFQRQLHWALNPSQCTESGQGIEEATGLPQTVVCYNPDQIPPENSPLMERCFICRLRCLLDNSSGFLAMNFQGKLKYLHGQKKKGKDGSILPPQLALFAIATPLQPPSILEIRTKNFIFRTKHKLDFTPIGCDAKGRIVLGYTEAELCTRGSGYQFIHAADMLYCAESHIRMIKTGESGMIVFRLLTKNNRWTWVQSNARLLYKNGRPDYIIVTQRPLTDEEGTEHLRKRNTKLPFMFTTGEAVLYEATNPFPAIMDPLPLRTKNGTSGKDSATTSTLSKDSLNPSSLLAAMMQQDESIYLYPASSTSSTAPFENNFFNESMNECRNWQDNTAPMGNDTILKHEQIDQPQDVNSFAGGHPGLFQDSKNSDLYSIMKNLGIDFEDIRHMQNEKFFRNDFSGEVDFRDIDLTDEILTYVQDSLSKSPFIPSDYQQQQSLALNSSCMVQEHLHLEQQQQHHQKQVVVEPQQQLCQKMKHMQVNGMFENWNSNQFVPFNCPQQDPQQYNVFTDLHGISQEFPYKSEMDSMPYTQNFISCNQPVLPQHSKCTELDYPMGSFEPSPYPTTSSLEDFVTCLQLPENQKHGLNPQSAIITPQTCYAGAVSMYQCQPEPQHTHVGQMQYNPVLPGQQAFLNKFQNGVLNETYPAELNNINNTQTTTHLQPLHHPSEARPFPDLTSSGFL
# Outline: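 HepG2, transient MRTU (cis) transfection, 24 h exposure. RNA → cDNA → PCR → 6-FAM primer extension → HpaI 2 h 37 C → CE. Fit: bidirectional, DMSO baseline.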
# [6] = ATG_AP_1_CIS: Attagene CIS-FACTORIAL HepG2 Assay for human Activator Protein 1 (AP-1) (AID 2282931); details: HepG2 Attagene cis-factorial AP-1 reporter mRNA; actives raise or lower the signal
# Outline: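 HepG2, transient cis-reporter transfection; 24 h; readout RT-PCR/CE fluorescence; DMSO baseline, gain and loss fitted.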
# [7] = ATG_BRE_CIS: Attagene CIS-FACTORIAL HepG2 Assay for human Bone Morphogenetic Protein (BMP) Response Element (BRE) (AID 2282933); details: HepG2 BMP response element reporter, Attagene transcription factor profiling; actives raise or lower the signal
# Outline: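 Gain- or loss-of-signal was derived by bidirectional fitting against DMSO controls. The signal came from reporter mRNA, measured by RT-PCR and capillary electrophoresis, in HepG2 cells transiently carrying multiple reporter units and dosed for 24 h.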
# [8] = target: Retinoic acid receptor alpha (Homo sapiens) (UniProt P10276); experiment: ATG_DR5_RAR_CIS: Attagene CIS-FACTORIAL HepG2 Assay for human Retinoic Acid Receptor Alpha (RARE), DR5 submotif (AID 2282934); details: HepG2 Attagene cis-factorial RARE DR5 reporter, mRNA; actives raise or lower the signal;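 for AC50: reporter responds to endogenous RAR alpha beta and gamma in HepG2 not RARA alone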
# Sequence of Retinoic acid receptor alpha (Homo sapiens) (P10276 whole entry, looked up): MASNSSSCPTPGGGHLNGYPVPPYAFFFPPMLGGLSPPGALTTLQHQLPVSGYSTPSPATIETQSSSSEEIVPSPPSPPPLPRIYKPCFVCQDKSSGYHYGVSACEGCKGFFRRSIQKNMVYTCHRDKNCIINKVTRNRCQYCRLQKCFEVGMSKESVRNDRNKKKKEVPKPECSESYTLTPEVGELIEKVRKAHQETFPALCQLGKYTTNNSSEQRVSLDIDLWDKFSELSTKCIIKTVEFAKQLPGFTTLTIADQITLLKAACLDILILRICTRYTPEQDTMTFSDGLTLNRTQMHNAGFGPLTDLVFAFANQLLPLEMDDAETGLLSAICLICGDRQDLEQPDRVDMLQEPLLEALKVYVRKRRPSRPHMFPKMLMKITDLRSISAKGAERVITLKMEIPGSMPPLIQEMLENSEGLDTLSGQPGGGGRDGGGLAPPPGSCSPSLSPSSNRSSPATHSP
# Outline: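 HepG2, transient cis-reporter transfection, 24 h exposure. mRNA readout: RT-PCR, FAM label, HpaI cut, capillary electrophoresis. DMSO baseline, gain/loss fitting.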
# [9] = target: Transcription factor E2F1 (Homo sapiens) (UniProt Q01094); experiment: ATG_E2F_CIS: Attagene CIS-FACTORIAL HepG2 Assay for human E2F Transcription Factor 1 (AID 2282935); details: HepG2 Attagene cis-reporter, E2F reporter RNA transcripts; actives raise or lower the signal
# Sequence of Transcription factor E2F1 (Homo sapiens) (Q01094 whole entry, looked up): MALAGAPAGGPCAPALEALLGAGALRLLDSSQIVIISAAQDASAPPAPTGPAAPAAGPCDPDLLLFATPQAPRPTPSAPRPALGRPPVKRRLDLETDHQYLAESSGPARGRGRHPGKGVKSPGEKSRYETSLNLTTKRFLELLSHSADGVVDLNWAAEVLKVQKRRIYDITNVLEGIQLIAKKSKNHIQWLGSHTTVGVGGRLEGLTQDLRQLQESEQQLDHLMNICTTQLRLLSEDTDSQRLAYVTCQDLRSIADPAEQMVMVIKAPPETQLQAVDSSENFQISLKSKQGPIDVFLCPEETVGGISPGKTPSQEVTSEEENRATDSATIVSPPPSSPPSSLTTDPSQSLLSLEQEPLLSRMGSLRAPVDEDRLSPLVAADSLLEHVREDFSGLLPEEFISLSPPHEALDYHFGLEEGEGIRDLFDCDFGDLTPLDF
# Outline: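 Gain or loss of reporter transcript, fitted against DMSO, reflects E2F1-driven transcription. Transiently transfected HepG2 dosed 24 h before RNA isolation. Quantified by fluorescent RT-PCR products separated by capillary electrophoresis.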
# [10] = ATG_E_Box_CIS: Attagene CIS-FACTORIAL HepG2 Assay for human Enhancer Box (E-box) (AID 2282936); details: HepG2 E-box cis-reporter transcription, actives raise or lower the signal
# Outline: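 E-box-driven reporter transcripts measured in transiently transfected HepG2 after 24 h exposure: RNA reverse-transcribed, PCR-amplified, fluorescently labelled, digested and resolved by capillary electrophoresis. Gain or loss relative to DMSO.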
# [11] = ATG_M_61_CIS: Attagene CIS-FACTORIAL HepG2 Assay for M61 Transcription Factor (Internal Marker) (AID 2282937); details: HepG2 Attagene CIS-FACTORIAL M61 internal marker reporter; actives raise or lower the signal
# Outline: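 Transfect HepG2 with MRTUs; dose 24 h; isolate RNA; reverse-transcribe with DNase I treatment; PCR-amplify, FAM-label and cut with HpaI for 2 h at 37 C; resolve by CE. Bidirectional fitting against DMSO.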
# [12] = ATG_EGR_CIS: Attagene CIS-FACTORIAL HepG2 Assay for human Early Growth Response 1 (EGR1) (AID 2282938); details: HepG2 Attagene CIS-FACTORIAL EGR reporter mRNA; actives raise or lower the signal
# Outline: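 After a 24 h treatment of transiently transfected HepG2 cells, total RNA was reverse-transcribed and reporter sequences PCR-amplified, labelled and run on capillary electrophoresis. Reporters sit under cis-regulatory promoters sensing endogenous factors.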
# [13] = ATG_M_19_CIS: Attagene CIS-FACTORIAL HepG2 Assay for M19 Transcription Factor (Internal Marker) (AID 2282939); details: HepG2 Attagene CIS-FACTORIAL M19 internal marker reporter; actives raise or lower the signal
# Outline: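 Following a 24 h exposure, RNA from transfected HepG2 cells was reverse-transcribed, PCR-amplified with reporter-specific primers, end-labelled with 6-FAM and HpaI-digested before capillary separation. Values represent gain or loss versus DMSO.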
# [14] = ATG_ERE_CIS: Attagene CIS-FACTORIAL HepG2 Assay for Estrogen Response Element (ERE) (AID 2282940); details: HepG2 ERE cis-reporter, Attagene RNA transcript; actives raise or lower the signal
# Outline: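 HepG2, transient cis-reporter units, 24 h exposure. RNA isolated, oligo(dT) RT, reporter-specific PCR, FAM extension, HpaI cut, CE detection. Gain/loss-of-signal vs DMSO.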
# [15] = ATG_Ets_CIS: Attagene CIS-FACTORIAL HepG2 Assay for human Erythroblast Transformation Specific (ETS) (AID 2282941); details: HepG2 ETS cis-reporter transcription, actives raise or lower the signal
# Outline: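 Multiplexed reporter transcript profiling: HepG2, 24 h treatment, total RNA to cDNA, PCR, 6-FAM labelling, HpaI cut, capillary electrophoresis. Gain- or loss-of-signal fitted against DMSO.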
# [16] = target: Hepatocyte nuclear factor 3-beta (Homo sapiens) (UniProt Q9Y261); experiment: ATG_FoxA2_CIS: Attagene CIS-FACTORIAL HepG2 Assay for human Forkhead box A2 (FOXA2) (AID 2282942); details: HepG2 cis-reporter transcription factor activity, 24 h; actives raise or lower the signal
# Sequence of Hepatocyte nuclear factor 3-beta (Homo sapiens) (Q9Y261 whole entry, looked up): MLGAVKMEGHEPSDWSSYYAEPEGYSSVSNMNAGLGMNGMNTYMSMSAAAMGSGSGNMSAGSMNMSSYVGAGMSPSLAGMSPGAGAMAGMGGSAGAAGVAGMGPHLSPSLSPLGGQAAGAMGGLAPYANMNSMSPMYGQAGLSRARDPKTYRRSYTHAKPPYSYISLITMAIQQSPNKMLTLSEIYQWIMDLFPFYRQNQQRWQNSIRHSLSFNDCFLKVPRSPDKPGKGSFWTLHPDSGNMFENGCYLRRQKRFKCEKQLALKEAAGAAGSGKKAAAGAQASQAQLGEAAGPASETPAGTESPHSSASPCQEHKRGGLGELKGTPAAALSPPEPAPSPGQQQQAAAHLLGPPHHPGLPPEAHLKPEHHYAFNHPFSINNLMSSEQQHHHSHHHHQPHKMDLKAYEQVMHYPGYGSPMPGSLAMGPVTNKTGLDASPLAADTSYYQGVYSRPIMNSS
# Outline: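 24 h dosing of HepG2 bearing cis-reporter constructs; mRNA readout by RT-PCR/CE fluorescence; bidirectional fit, DMSO baseline.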
# [17] = ATG_FoxO_CIS: Attagene CIS-FACTORIAL HepG2 Assay for human Forkhead box O (FoxO) (AID 2282943); details: HepG2 Attagene cis-reporter, FoxO element, mRNA; actives raise or lower the signal
# Outline: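 Human hepatoma HepG2 cells carry transiently introduced reporter transcription units controlled by cis promoter elements. Chemical treatment lasted 24 h, and mRNA signal was compared with DMSO.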
# [18] = ATG_GATA_CIS: Attagene CIS-FACTORIAL HepG2 Assay for human GATA Binding Protein (AID 2282944); details: HepG2 GATA cis-element reporter, Attagene multiplex mRNA; actives raise or lower the signal
# Outline: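 DMSO serves as negative control and baseline for bidirectional fitting of reporter mRNA changes. HepG2 cells bearing transiently transfected cis-promoter reporters were exposed 24 h; transcripts detected via RT-PCR and capillary electrophoresis.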
# [19] = ATG_AP_2_CIS: Attagene CIS-FACTORIAL HepG2 Assay for human Activator Protein 2 (AP-2) (AID 2282932); details: HepG2 AP-2 cis-reporter, Attagene transcription factor profiling; actives raise or lower the signal
# Outline: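 Endogenous transcription factor activity is reported through transfected multiplex reporter constructs in HepG2, after 24 h of compound exposure. Transcripts were quantified by RT-PCR and capillary electrophoresis of fluorescent fragments. Bidirectional fit against DMSO.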
# [20] = ATG_CMV_CIS: Attagene CIS-FACTORIAL HepG2 Assay for human CMV (Internal Marker) (AID 2282928); details: HepG2 CMV promoter reporter, transcription factor profiling; actives raise or lower the signal;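 note: endpoint acts as a background internal control marker rather than a target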
# Outline: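 Fluorescence intensity of RT-PCR-derived reporter fragments, resolved by capillary electrophoresis, gives the signal. HepG2 liver cells bearing transfected cis-element reporters were treated 24 h; activity in either direction was fit relative to DMSO-treated controls.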
smiles,measurement,setting,value
CCOc1ccc(NC(N)=O)cc1,outcome,[1],inactive
same,outcome,[2],inactive
same,outcome,[3],inactive
same,outcome,[4],inactive
same,outcome,[5],inactive
same,outcome,[6],inactive
same,outcome,[7],inactive
same,outcome,[8],inactive
same,outcome,[9],inactive
same,outcome,[10],inactive
same,outcome,[11],inactive
same,outcome,[12],inactive
same,outcome,[13],inactive
same,outcome,[14],inactive
same,outcome,[15],inactive
same,outcome,[16],inactive
same,outcome,[17],inactive
same,outcome,[18],inactive
C=CCCCCCCCCC=O,outcome,[1],inactive
same,outcome,[2],inactive
same,outcome,[3],inactive
same,outcome,[4],inactive
same,outcome,[5],inactive
same,outcome,[6],inactive
same,outcome,[19],inactive
same,outcome,[7],inactive
same,outcome,[8],inactive
same,outcome,[9],inactive
same,outcome,[10],inactive
same,outcome,[12],inactive
same,outcome,[13],inactive
same,AC50,[14],88.7 µM (active)
same,outcome,[15],inactive
same,outcome,[16],inactive
same,outcome,[17],inactive
same,outcome,[18],inactive
CCOC(=O)/C=C\C(=O)OCC,outcome,[1],inactive
same,outcome,[2],inactive
same,outcome,[3],inactive
same,outcome,[20],inactive
same,outcome,[5],inactive
same,AC50,[6],50.5 µM (active)
same,outcome,[7],inactive
same,outcome,[8],inactive
same,outcome,[9],inactive
same,outcome,[10],inactive
same,outcome,[11],inactive
same,outcome,[12],inactive
same,outcome,[13],inactive
same,outcome,[14],inactive
same,outcome,[15],inactive
same,outcome,[16],inactive
same,outcome,[17],inactive
same,outcome,[18],inactive
C=C(C)C1CC=C(C)C(OC(C)=O)C1 (configuration not stated),outcome,[1],inactive
same,outcome,[2],inactive
same,outcome,[3],inactive
same,outcome,[4],inactive
same,outcome,[5],inactive
same,outcome,[6],inactive
same,outcome,[19],inactive
same,outcome,[7],inactive
same,outcome,[8],inactive
same,outcome,[9],inactive
same,outcome,[10],inactive
same,outcome,[12],inactive
same,outcome,[13],inactive
same,outcome,[14],inactive
same,outcome,[15],inactive
same,outcome,[16],inactive
same,outcome,[17],inactive
same,outcome,[18],inactive
CCCCCCCC(=O)OCC(COC(=O)CCCCCCC)OC(=O)CCCCCCC,outcome,[1],inactive
same,outcome,[2],inactive
same,outcome,[3],inactive
same,outcome,[4],inactive
same,outcome,[5],inactive
same,outcome,[6],inactive
same,outcome,[19],inactive
same,outcome,[7],inactive
same,outcome,[8],inactive
same,outcome,[9],inactive
same,outcome,[10],inactive
same,outcome,[11],inactive
same,outcome,[12],inactive
same,outcome,[13],inactive
same,outcome,[15],inactive
same,outcome,[16],inactive
same,outcome,[17],inactive
same,outcome,[18],inactive
Cc1cc(=O)[nH]c(=O)[nH]1,outcome,[1],inactive
same,outcome,[2],inactive
same,outcome,[3],inactive
same,outcome,[4],inactive
same,outcome,[5],inactive
same,outcome,[6],inactive
same,outcome,[19],inactive
same,outcome,[7],inactive
same,outcome,[8],inactive
same,outcome,[9],inactive
same,outcome,[10],inactive
same,outcome,[12],inactive
same,outcome,[13],inactive
same,outcome,[14],inactive
same,outcome,[17],inactive
CC/C=C\C/C=C\C/C=C\CCCCCCCC(=O)OC,outcome,[1],inactive
same,outcome,[2],inactive
same,outcome,[3],inactive
same,AC50,[4],71.1 µM (active)
same,AC50,[5],47.6 µM (active)
same,AC50,[6],70.6 µM (active)
same,AC50,[19],100 µM (active)
same,AC50,[7],167 µM (active)
same,AC50,[8],100 µM (active)
same,outcome,[9],inactive
same,AC50,[10],134 µM (active)
same,outcome,[11],inactive
same,outcome,[12],inactive
same,outcome,[13],inactive
same,AC50,[14],38.9 µM (active)
same,outcome,[16],inactive
same,AC50,[17],158 µM (active)
same,outcome,[18],inactive
CCCC/C=C/C=C\C=O,outcome,[1],inactive
same,outcome,[2],inactive
same,outcome,[3],inactive
same,AC50,[4],135 µM (active)
same,outcome,[5],inactive
same,AC50,[6],149 µM (active)
same,outcome,[19],inactive
same,outcome,[7],inactive
same,outcome,[8],inactive
same,outcome,[9],inactive
same,outcome,[10],inactive
same,outcome,[11],inactive
same,AC50,[12],100 µM (active)
same,outcome,[13],inactive
same,outcome,[14],inactive
same,outcome,[15],inactive
same,outcome,[16],inactive
same,outcome,[17],inactive
same,outcome,[18],inactive
